# Screening results from PubChem BioAssay.
# GLP1R cytotox: cytotoxicity counter-screen for GLP-1 receptor inverse agonists; HEK293 cAMP-luciferase reporter cells, luminescence, 24 h; Potency, µM (doses to about 38.3 µM), without a hit: top-dose activity change, negative = inhibition, usual class: inhibitors; 410,000 tested, 0.13% active; AID 624418;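 further: loss of luciferase light is scored as toxicity; on the % scale 0 is the no-effect control and ±100 the full control effect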
#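 MLSMR compounds, 24 hr on cells at 37 deg C/5% CO2; luminescence after luciferase reagent (12 min RT). Inhibition counted as the undesired cytotoxic outcome.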
# GLP-1R inv ag: inverse agonists of human GLP-1 receptor. P43220. HEK293 GLP-1R CRE-luciferase, luminescence, 24 h; GLP-1R form is constitutively active. Potency, µM (titrated, usually from 38.3 µM), for the others: at the top dose activity change, negative = inhibition, most hits filed as inhibitors. 410,000 tested, 1.6% active. AID 624417; further: on the % scale 0 is the no-effect control and ±100 the full control effect; nearly all actives have a fitted effect of over 55% in size
# Target sequence (P43220 whole entry, looked up): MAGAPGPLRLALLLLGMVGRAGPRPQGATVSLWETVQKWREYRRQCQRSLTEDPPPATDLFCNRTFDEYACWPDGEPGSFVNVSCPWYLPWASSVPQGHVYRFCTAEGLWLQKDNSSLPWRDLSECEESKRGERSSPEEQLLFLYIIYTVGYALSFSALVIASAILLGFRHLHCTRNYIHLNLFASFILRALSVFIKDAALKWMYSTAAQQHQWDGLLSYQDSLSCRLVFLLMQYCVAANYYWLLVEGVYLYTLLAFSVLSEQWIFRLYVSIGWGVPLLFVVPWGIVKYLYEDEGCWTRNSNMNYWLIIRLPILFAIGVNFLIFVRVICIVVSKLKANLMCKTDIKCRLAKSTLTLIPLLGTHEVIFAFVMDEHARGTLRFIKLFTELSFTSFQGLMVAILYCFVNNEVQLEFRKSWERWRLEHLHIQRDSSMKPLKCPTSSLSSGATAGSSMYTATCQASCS
#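 qHTS in 1536-well format: reporter HEK293 cells expressing constitutive GLP-1R activity in DMEM + 10% Nu serum, 24 hr with compounds at 37 deg C, luminescence read after 12 min with detection reagent.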
# VP16 counter: inhibits Gal4-VP16 luciferase reporter, ROR gamma counter-screen | Drosophila S2 Gal4-VP16 UAS-luciferase, luminescence, 20 h | 310,000 tested, 3.5% active | AID 2546 | Potency, µM (doses to about 53.6 µM), for the others: at the top dose activity, negative = inhibition, usual class: inhibitors;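 further: Gal4-VP16 expression switched on by copper sulfate through the metallothionein promoter; on the % scale 0 is the no-effect control and ±100 the full control effect; nearly all actives have a fitted effect of over 50% in size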
# GLP-1R agonist: activates the human GLP-1 receptor. Potency, µM (top dose mostly 45.6 µM), inactives show at the highest dose activation, most hits filed as activators. P43220. HEK293 GLP-1R CRE-luciferase, luminescence, 4-6 h; cells express a hypersensitive GLP-1R form. 380,000 tested, 0.007% active; further: % of control where 0% means no effect
# RORgamma inh: inhibitors of mouse ROR gamma transcriptional activity; Potency, µM (top dose mostly 53.6 µM), without a hit: at the top dose activity change, negative = inhibition, usual class: inhibitors; 310,000 tested, 5.4% active; AID 2551; Drosophila S2 Gal4-RORgamma UAS-luciferase reporter, 20 h; P51450; further: on the % scale 0 is the no-effect control and ±100 the full control effect; nearly all actives have a fitted effect of over 60% in size
#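 In this cell-based reporter format, copper sulfate (700 uM final) drives Gal4–ROR gamma fusion expression from a metallothionein promoter in Drosophila Schneider cells; compounds preincubated 1 hr, reporter read after 20 hr at ambient temperature.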
# Numbers without * were called inactive; u = inconclusive; x = not tested or not shown; [ ] = remark or other dose. In the library only some 5.9% were active in any assay of this set; here they are far more common. The call rests on the fitted dose curve; in most records, active means well fitted curve in the direction sought with a large enough effect; inconclusive means small, poorly fitted or top-dose-only effect, or another doubt; inactive means no such curve, though single readings can be large; an effect the other way counts as inactive or inconclusive. Potency means the concentration at half of the fitted maximal effect.
SMILES,GLP1R cytotox,GLP-1R inv ag,VP16 counter,GLP-1R agonist,RORgamma inh
Cc1cc(C)c2c(N)c(C(=O)Nc3ncc(C)s3)sc2n1,247%,1.3µM*,2.8µM*,-27%,2µM*
COC(=O)c1ccccc1NC(=S)NC(=O)C1CC1,-2%,0%,-20%,-19%,13µM*
CCOc1ccc(-n2c(SC(C)C(=O)OC)nc3c([nH]c4ccccc43)c2=O)cc1 (stereo not drawn),2%,u,x,-4%,x
CCn1c(O)c(N=N)c2ccccc21,7%,44%,-19%,14%,16%
COc1ccc(-c2c[n+](CC(=O)OC3CC(C)CCC3C(C)C)c3n2CCC3)cc1 (stereo not drawn),-22%,u,7.9µM*,-2%,u
CCC(C)c1cc([N+](=O)[O-])cc([N+](=O)[O-])c1OC(C)=O (stereo not drawn),x,x,1%,x,-11%
CCOC(=O)CC(NC(=O)c1cc2c(=O)n3cccc(C)c3nc2s1)c1ccc(OCC)c(OC)c1 (stereo not drawn),2%,32%,x,x,x
COc1ccc(-n2c3c(cc(C(=O)NNc4ccccc4)c2=O)C(=O)CC(C)(C)C3)cc1,-11%,1µM*,-2%,12%,21%
COc1cc(/C=N/NC(=S)NCCN2CCOCC2)cc(OC)c1O,-6%,11%,u,9%,u
S=C1SCN(Cc2ccco2)CN1Cc1ccco1,u,5.6µM*,3.2µM*,0%,2.5µM*
Cc1cccc(-n2c(-c3csc(C(C)C)c3)n[nH]c2=S)c1,-5%,0%,u,0%,1.6µM*
O=c1c(-c2ccc(O)cc2)coc2cc(O[C@@H]3O[C@H](CO)[C@@H](O)[C@H](O)[C@H]3O)cc(O)c12,x,x,4%,x,13%
O=C1C(Cl)=C(NCCN2CCOCC2)C(=O)c2ncccc21,x,x,2.8µM*,x,4.5µM*
C=CCC[C@H](Cc1ccc(F)cc1)C(=O)OC[C@@H](Cc1c[nH]c2ccccc12)NC(=O)[C@@H](CC=C)CC(=O)N[C@@H](CO)Cc1ccccc1,u,7.1µM*,x,3%,x
CC(C)(C)c1ccc(CN(Cc2ccco2)c2cnc(S(C)(=O)=O)nc2C(=O)Nc2ccc(F)cc2)cc1,3%,u,x,x,x
Cc1ccccc1NC(=O)c1ccccn1,3%,55%,29%,7%,2%
CC(C)CO/N=C1/C[C@@H](O)[C@@H](O)[C@@H]2[C@@H]3C(=O)N(Cc4ccc5c(c4)OCO5)C(=O)[C@H]3CC[C@H]12,x,x,1%[10 µM],x,0%[10 µM]
O=C(CCl)Nc1cccc(S(=O)(=O)NC2=NCCCCC2)c1,11µM*,u,x,-4%,x
COc1ccc(S(=O)(=O)Nc2cc3c(cc2NCc2ccccc2)n(C)c(=O)n3C)cc1OC,-22%,1%,x,x,x
CCN=c1scc(-c2ccccc2)n1/N=C/c1ccccn1,79%,3.2µM*,7.9µM*,4%,4.5µM*
O=C(CSc1nnnn1-c1cccc(Cl)c1)Nc1ccc2c(c1)CCC2,x,x,8.9µM*,x,u
Cc1ccc(NC(=O)Cn2c(=O)n(CCCCCC(=O)NCc3ccc(F)cc3)c(=O)c3sccc32)cc1C,0%,-4%,x,x,x
O=C(Nc1ccc2nc(SCC(=O)N3CCOCC3)sc2c1)c1cccc(Cl)c1,-17%,-24%,x,x,x
O=C(/C(=N/N=C/c1ccc(O)c(O)c1O)c1ccccc1)c1ccccc1,u,u,10µM*,-4%,u
Cc1ccc(C)c(-n2c(-c3ccncc3)n[nH]c2=S)c1,3%,0%,-28%,1%,10µM*
SMILES,GLP1R cytotox,GLP-1R inv ag,VP16 counter,GLP-1R agonist,RORgamma inh
O=C1CS/C(=N/N=C2CCCC2)N1,-11%,-17%,u,4%,7.9µM*
CC1CCCC(NC(=S)NC(=O)c2cncc(Br)c2)C1C (stereo not drawn),1%,-13%,5.6µM*,15%,2.8µM*
O=S1(=O)N=C(N2CCOCC2)c2ccccc21,84%,0%,-1%,-18%,2%[10 µM]
COCCNC(=S)N/N=C(\C)c1cccc(C(F)(F)F)c1,u,u,5µM*,26%,2.5µM*
N#Cc1cccc(NC(=O)N2CC[C@@]3(CCCN(C(=O)c4cc(C(F)(F)F)cc(C(F)(F)F)c4)C3)C2)c1,x,x,8%,x,35%
CCOc1ccc2nc(N/C(N)=N/C(=S)Nc3ccc(C)c(C)c3)nc(C)c2c1,-3%[1.53 µM],-9%,u,1%,1.8µM*
O=C1CSC(=S)N1/N=C/C=C/c1ccccc1,6%,26%,u,-2%,2.5µM*
Cc1cc(C(=O)N/N=C/c2ccc3c(c2)OCO3)c(C)o1,16%,10%,1%,16%,u
CCC(=O)N1CCN(c2ccccc2NC(=S)NC(=O)c2cccc([N+](=O)[O-])c2)CC1,-2%,u,u,22%,7.9µM*
COc1ccccc1NC(=O)CSCc1cc(=O)c2cccc(Cl)c2[nH]1,-11%,9%,x,x,x
Cc1ccc(-c2n[nH]c(=S)n2/N=C/c2ccc(C)o2)cc1,-19%,1%,3.5µM*,0%,5µM*
Cc1ccc(C)c(NC(=O)CSc2ncc3c(n2)-c2cc(Cl)ccc2N(Cc2ccccc2F)S3(=O)=O)c1,4%,2%,x,x,x
CC1CN(C(=O)Nc2ccc(C(=O)NCc3ccccc3F)cc2)c2ccccc2S1 (stereo not drawn),3%,0%,x,x,x
CCOc1ccc(NC(=S)N=Nc2c(O)[nH]c3ccccc23)cc1,u,u,5µM*,10%,2.2µM*
CCOc1ccc2c(c1)c(=O)c(C(=O)c1ccc(CC)cc1)cn2CC(=O)Nc1ccccc1C,3%,13%,x,0%,x
CCOC(=O)c1cccc(NC(=O)N2CC(CC)Oc3ccccc32)c1 (stereo not drawn),4%,5%,x,x,x
CC/C(O)=N/S(=O)(=O)c1ccc(-c2c(-c3ccccc3)noc2C)cc1,x,x,x,0%,x
CC1CCN(c2ccc(-c3nc(C(C)C)no3)cc2[N+](=O)[O-])CC1,-8%,-18%,x,x,x
c1ccc2nc(-c3ccncc3)ccc2c1,-3%,71%,1%,12%,-40%
Cc1c2oc3c(C)ccc(C(=O)N[C@@H]4C(=O)N[C@@H](C(C)C)C(=O)N5CCC[C@@H]5C(=O)N(C)CC(=O)N(C)[C@@H](C(C)C)C(=O)O[C@H]4C)c3nc-2c(C(=O)N[C@@H]2C(=O)N[C@@H](C(C)C)C(=O)N3CCC[C@@H]3C(=O)N(C)CC(=O)N(C)[C@@H](C(C)C)C(=O)O[C@H]2C)c(N)c1=O,x,x,-5%,x,u
C=CCn1c(NC(=O)c2ccccc2)nc2ccccc21,-12%,u,1µM*,15%,0.56µM*
COc1c(Cl)cc(C(=O)Nc2cccc(-c3nc4ccccc4[nH]3)c2)cc1Cl,u,7.9µM*,x,x,x
CC(=O)c1ccc(OCC(O)COc2ccc(C(C)=O)cc2)cc1,12%,12%,1%,1%,6%
COc1ccc(NC(=S)NCCC2=CCCCC2)cc1OC,u,u,13µM*,23%,2.5µM*
COc1ccc(-c2nnc3n2N=C(c2ccccc2OC)CS3)c(OC)c1,x,x,-5%,x,-15%
O=C1NC[C@H](c2ccccc2)N(CCCCC2CCCCC2)C1=O,0%,10%,x,11%,x
CCOC(=O)c1ccc(NC(=O)C2Cc3ccccc3C(=O)O2)cc1 (stereo not drawn),0%,12%,x,x,x
CSCC[C@H](NC(=O)CN)C(=O)N[C@@H](CC(=O)O)C(=O)N[C@@H](CO)C(=O)N[C@@H](CC(C)C)C(=O)N[C@@H](C)C(=O)N[C@@H](Cc1ccccc1)C(=O)N[C@@H](CO)C(=O)NCC(=O)NCC(=O)N[C@@H](CC(C)C)C(N)=O,x,x,3%,x,18%
CNC(=S)Nc1ccc(-c2nc3ccc(C)cc3s2)cc1,-1%[7.66 µM],7%[7.66 µM],7.1µM*,-2%,0.56µM*
